# Screens from PubChem.
# Hits are enriched below; roughly 0.85% of the tested compounds scored in any of these assays.
# BLM inh-1: Bloom syndrome helicase (human) inhibition; recombinant BLM DNA unwinding, fluorescence dequenching; 0.2% of 350,000 active; P54132; Potency, µM (titrated, usually from 56.1 µM), most hits filed as inhibitors; also: nearly all actives have a fitted effect of over 35% in size
# Tb PGK inh: blocks T. brucei phosphoglycerate kinase | P07378 | PGK/GAPDH coupled, Kinase-Glo luminescence, 60 min | Potency, µM (series often up to 57.5 µM), hits mostly inhibitors | 0.043% of 380,000 active; also: nearly all actives have a fitted effect of over 60% in size
#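 Recombinant glycosomal PGK reaction used 1,3-bisphosphoglycerate generated in-well by GAPDH (100nM final) in 100mM TEA pH 7.6, 5mM MgCl2, 0.01% Tween-20. After 60 minutes at room temperature, ATP was read by Kinase-Glo Plus luminescence end-point.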
# RECQ1 inh-1: RECQ1 (human) helicase inhibition; P46063; RECQ1 DNA unwinding, red fluorescence kinetic read; Potency, µM (highest dose often 57.3 µM), hits mostly inhibitors; 0.54% of 240,000 active; AID 2549; also: nearly all actives have a fitted effect of over 30% in size
# Target sequence (P46063 whole entry, looked up): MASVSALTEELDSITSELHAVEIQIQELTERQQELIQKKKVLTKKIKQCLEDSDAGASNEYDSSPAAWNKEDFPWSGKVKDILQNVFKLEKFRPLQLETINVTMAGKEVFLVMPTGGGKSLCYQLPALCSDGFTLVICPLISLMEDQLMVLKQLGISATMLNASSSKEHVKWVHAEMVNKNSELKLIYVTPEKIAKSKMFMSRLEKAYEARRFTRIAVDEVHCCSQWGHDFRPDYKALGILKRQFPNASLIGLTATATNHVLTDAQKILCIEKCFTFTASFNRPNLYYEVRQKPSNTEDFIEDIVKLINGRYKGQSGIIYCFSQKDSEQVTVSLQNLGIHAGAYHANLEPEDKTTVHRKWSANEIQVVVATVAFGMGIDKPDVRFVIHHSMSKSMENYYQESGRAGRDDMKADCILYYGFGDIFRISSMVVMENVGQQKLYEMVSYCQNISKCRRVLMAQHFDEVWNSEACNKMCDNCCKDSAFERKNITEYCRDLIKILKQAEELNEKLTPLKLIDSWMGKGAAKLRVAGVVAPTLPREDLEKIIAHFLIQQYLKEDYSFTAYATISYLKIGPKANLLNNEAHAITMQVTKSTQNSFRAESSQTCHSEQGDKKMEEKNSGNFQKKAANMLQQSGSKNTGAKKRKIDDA
#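 50 nM RECQ1T1 preincubated 15 min with compound in Tris pH 8.0 buffer with MgCl2, DTT, Tween-20 and 2.5 ug/ml poly(dI-dC); started with 200 nM TAMRA/BHQ-2 forked duplex and 2 mM ATP. Unwinding read as fluorescence (525/598 nm), two reads 2 h apart.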
# APE1 inh: blocks human APE1 abasic DNA cleavage | P27695 | recombinant APE1, TAMRA/BHQ-2 abasic DNA cleavage fluorescence | Potency, µM (titrated, usually from 65.8 µM), hits mostly inhibitors | 0.35% of 350,000 active | AID 2517; also: nearly all actives have a fitted effect of over 55% in size
#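 Measures dequenching upon AP-site incision of a 5'-TAMRA/3'-BHQ-2 THF-containing duplex, 50 nM; human APE1 0.75 nM after 15 min room-temperature exposure to compound; kinetic three-point read at one-minute spacing.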
# GLS inh: glutaminase GLS (human) inhibition | O94925 | GLS enzymatic activity, qHTS titration | Potency, µM (top dose mostly 45.5 µM), actives largely listed as inhibitors | 0.21% of 410,000 active | AID 624170
#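 hKGA in 45 mM KH2PO4 pH 8.2, 0.02% Tween-20 with pin-transferred compounds; 1 mM L-glutamine (stock) plus glutamate oxidase/HRP/Amplex Red coupling added. Fluorescence read initially and after 30 min at RT.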
# TDP1 inh: blocks human tyrosyl-DNA phosphodiesterase 1; Potency, µM (doses to about 130 µM), actives largely listed as inhibitors; 0.28% of 350,000 active; recombinant TDP1, AlphaScreen DNA substrate cleavage; also: nearly all actives have a fitted effect of over 40% in size
#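 Enzyme-compound mixtures sat 15 min at room temperature, followed by a 5 min reaction with 15 nM final substrate and 10 min with AlphaScreen beads. Recombinant human Tdp1 was used at 1 nM final.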
# BLM inh-2: BLM (human) helicase inhibition, confirmation; shares compounds with BLM inh-1; BLM DNA unwinding, fluorescence quenching, biochemical; Potency, µM, hits mostly inhibitors; 40% of 220 active; AID 2585;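 also: strand separation dequenches TAMRA so unwinding raises red fluorescence; series mostly up to about 69 µM; nearly all actives have a fitted effect of over 45% in size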
# RECQ1 inh conf: confirmation of human RECQ1 helicase inhibitors; shares compounds with RECQ1 inh-1; RECQ1 helicase DNA unwinding, fluorescence; Potency, µM (doses to about 229 µM), hits mostly inhibitors; 28% of 610 active; also: nearly all actives have a fitted effect of over 45% in size
# ADP FP counter: ADP displacement flagged in RECQ1 inhibitor counter-screen; 27% of 530 active; ADP fluorescence polarization displacement counterscreen; shares compounds with RECQ1 inh-1; AID 2711; Potency, µM (top dose mostly 228 µM), actives largely listed as inhibitors; also: nearly all actives have a fitted effect of over 45% in size
# RECQ1 inh-2: blocks human RECQ1 DNA unwinding. recombinant RECQ1 DNA unwinding, red fluorescence. Potency, µM (doses to about 119 µM), usual class: inhibitors. shares compounds with RECQ1 inh-1. 15% of 1,100 active. AID 504841; also: nearly all actives have a fitted effect of over 50% in size
# Numbers stand for hits; - = inactive; ? = inconclusive; . = no result shown; [ ] = dose if it differs, or a comment. Calls follow the shape of the dose curve; as a rule, active = well fitted curve in the direction sought with a large enough effect; inconclusive = small, poorly fitted or top-dose-only effect, or another doubt; inactive = no such curve, though single readings can be large; an effect the other way counts as inactive or inconclusive.
SMILES,BLM inh-1,Tb PGK inh,RECQ1 inh-1,APE1 inh,GLS inh,TDP1 inh,BLM inh-2,RECQ1 inh-2,others
Cc1ccc(NC(=S)NC(=O)/C=C/c2ccco2)c(O)c1,-,-,?,?,-,-,.,-,
NNc1nc2sc3c(c2c(=O)n1Cc1ccccc1)CCC3,-,-,-,-,-,.,.,.,
CCOC(=O)Cn1c(=O)oc2ccc(C)cc21,-,-,-,-,?,-,.,.,
Cc1ccc(C)c(Cn2nnc(C(=O)Nc3ccc4c(c3)OCCO4)c2N)c1,.,-,.,-,-,-,.,.,
NC(=O)[C@@H]1CC2(CC(c3cccc(NC(=O)[C@H]4CCC(=O)N4)c3)=NO2)CN1C(=O)c1ccc(Cl)cc1 (some centres not stated),-,-,-,-,-,-,.,.,
O=c1[nH]nc(CNc2ccc(O)cc2)c2ccccc12,35µM,-,14µM,?,-,-,-,-,RECQ1 inh conf=-;ADP FP counter=40µM
CCN(CC)c1ccc(/C=C/C(=O)c2ccc(Br)cc2)cc1,-,-,8.91µM,-,-,.,.,50.1µM,RECQ1 inh conf=63.1µM
S=C(Nc1ccc2nsnc2c1)N1CCCC1,7.9µM,-,?,?,-,-,?,-,
O=c1oc2ccc(NS(=O)(=O)c3cccc4cccnc34)cc2s1,-,-,.,-[12.4 µM],-,.,.,.,
O=C(CC1N=C2c3ccccc3N=C(SCc3ccc(F)cc3)N2C1=O)NCc1ccco1 (configuration not stated),-,-,-,-,-,-,.,.,
CCNc1nc(C#N)nc(N2CCOCC2)n1,.,.,.,.,.,-,.,.,
O=c1c(-c2ccc([N+](=O)[O-])cc2)coc2c(O)c(O)ccc12,-,8.9µM,8.9µM,?,-,-,.,?,
CCCN(C(=O)c1cc2c(s1)CCC2)c1c(N)n(Cc2ccccc2)c(=O)[nH]c1=O,14µM,-,22µM,?,-,.,?,-,RECQ1 inh conf=40µM;ADP FP counter=-
CCCCN(C(=O)c1cccc(-n2cccc2)c1)c1c(N)n(CCCC)c(=O)[nH]c1=O,.,-,.,-,-,-[0.505 µM],.,.,
Cc1cccc(N2CCC(N3CCN(C4CCCCC4)C(CCO)C3)CC2)c1C (configuration not stated),14µM,-,?,22µM,-,-,-,-,
O=C(COc1ccccc1Cl)c1ccc[nH]1,-,-,?,?,-,.,.,-,
O=C(O)CC(CC(=O)Nc1ccccc1C(=O)O)c1ccccc1 (configuration not stated),-,-,-,-,-,.,.,.,RECQ1 inh conf=-;ADP FP counter=-
COc1cccc(OC)c1-c1nn2c(-c3cc(-c4ccccc4)n[nH]3)nnc2s1,28µM,-,11µM,?,-,-,?,.,ADP FP counter=-
COc1cccc(-c2nc(NCc3ccccc3OC)c3ccccc3n2)c1,-,.,-,-,.,.,.,.,
CC(=O)NC(c1cc(Cl)c2ccccc2c1O)C1CC1 (configuration not stated),.,.,.,-,.,.,.,.,
COc1cc(NC(=O)c2ccccc2)c(OC)cc1NC(=O)Cc1cccs1,11µM,-,13µM,16µM,-,.,16µM,?,RECQ1 inh conf=?;ADP FP counter=-
O=C(O)c1ccccc1/C=N/NC(=O)c1cc(-c2ccco2)nc2ccccc12,14µM,?,22µM,22µM,-,.,?,.,RECQ1 inh conf=40µM;ADP FP counter=40µM
Cc1cc(C)c(S(=O)(=O)c2cccc(Cl)c2)c(Cl)n1,-,-,-,-,-,-,.,.,
COc1cccc(C2c3c(C)nn(-c4ccc([N+](=O)[O-])cc4)c3N=C3C(=O)Nc4ccccc4N32)c1 (configuration not stated),-,-,?,-,-,-,.,-,
NC(=O)[C@H]1CC2(CC(c3cccc(NC(=O)CC(c4ccccc4)c4ccccc4)c3)=NO2)CN1C(=O)CC(c1ccccc1)c1ccccc1 (some centres not stated),-,-,-,-,-,-,.,.,
SMILES,BLM inh-1,Tb PGK inh,RECQ1 inh-1,APE1 inh,GLS inh,TDP1 inh,BLM inh-2,RECQ1 inh-2,others
Cc1c(O)ccc(/C=N/Nc2nc(-c3cccnc3)nc3ccccc23)c1O,?,-,20µM,-,-,-,24µM,.,RECQ1 inh conf=?;ADP FP counter=-
Clc1ccc(-c2nnc3sc(-c4ccc(Br)o4)nn23)cc1,-,-,-,-,-,-,.,.,
Oc1ccc(NCc2cccc(OCc3ccc(F)cc3)c2)cc1,14µM,-,?,-,-,-,?,-,
Cc1cc2cc(CNS(=O)(=O)c3ccc4ccccc4c3)ccc2n1C,-,-,?,-,-,-,.,.,
CCOc1ccc(-c2csc(NC(=O)c3ccc(S(=O)(=O)N4CCc5ccccc5C4)cc3)n2)cc1,-,-,-,-,-,-,.,.,
CC(=O)Nc1ccc(S(=O)(=O)/N=C2/NC(=O)/C(=C\c3ccco3)S2)cc1,-,-,?,?,-,?,.,-,
Cc1ccc(SC2=NS(=O)(=O)c3ccccc32)c(C)c1,.,.,.,.,.,-,.,.,
C=CCSc1nc(=O)n2ccc(C)cc2n1,-,-,1.58µM,-,-,-,.,-,RECQ1 inh conf=-;ADP FP counter=-
Nc1ccc(N2CCCCC2)c2nonc12,22µM,?,?,-,-,-,-,-,
CNC(=O)COC(=O)c1cc(-c2ccco2)nc2ccccc12,16µM,?,22µM,?,?,.,?,?,
Oc1ccc([C@@H]2CNCCc3c2cc(O)c(O)c3Cl)cc1,?,.,?,?,.,-,?,.,RECQ1 inh conf=?;ADP FP counter=7.1µM
CCOC(=O)c1sc2ncnc(NCc3ccco3)c2c1C,-,-,?,?,-,.,.,-,
N#CC1=C2SCN(Cc3ccco3)CN2C(=O)CC1c1cccc2ccccc12 (configuration not stated),?,-,?,-,?,-,.,-,
Cc1ccc(NC(=O)/C(=C\c2ccco2)NC(=O)c2ccco2)cc1,-,-,.,-,-,.,.,.,
O=C(COc1ccc([N+](=O)[O-])cc1)Nc1nnc(-c2cccnc2)s1,16µM,-,?,?,-,-,?,?,
O=C(O)CCCCCN1C(=O)/C(=C\c2cn(-c3ccccc3)nc2-c2cccs2)SC1=S,16µM,-,-,-,-,.,32µM,.,RECQ1 inh conf=-
